This is an account of results in the supplement of paper PMC4962491.

± gives the standard deviation of the averaged measurements.
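Further: compound exposure in DMEM (4 mM L-glutamine, 5 mM glucose), antimycin A injected at 2 µM after the basal reading and its residual OCR subtracted from basal.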

The first assay deals with FaDu. As to the kind of experiment: mitochondrial oxygen consumption rate normalised to cell number, Z score vs plate DMSO wells; higher = higher oxygen consumption (negative = OCR reduction). The conditions noted are these: 0.08 µM; treatment time 24 h; assay medium: 5 mM glucose, 5 mM pyruvate, 4 mM glutamine. The protocol:
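Secondary screen: FaDu cells were incubated 24 h with the top 130 primary hits at 0.08, 0.4, 2 or 10 uM. Mitochondrial-specific OCR (basal minus antimycin A) was measured on a Seahorse XF96 in medium with 5 mM glucose, 5 mM pyruvate and 4 mM glutamine and normalised to Hoechst cell number. OCR score = (OCR - mean of plate DMSO wells) / SD of plate DMSO wells. Three repeats.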
With `CCCCCCCCCCCCCCCC[N+](C)(C)CCN(Cc1ccc(OC)cc1)c1ncccn1`, the “mitochondrial oxygen consumption rate normalised” value was 0.201 ± 1.1.
Consider `CN(C)c1ccc(C(=C2C=CC(=[N+](C)C)C=C2)c2ccc(N(C)C)cc2)cc1`, for which the “mitochondrial oxygen consumption rate normalised” value is -0.504 ± 1.3.
Turning to `CCN(CC)CCCC(C)Nc1c2ccc(Cl)cc2nc2ccc(OC)cc12` (stereo not given), the “mitochondrial oxygen consumption rate normalised” value is -0.58 ± 1.2.
Take `N=C(N)c1ccc(OCCCCCOc2ccc(C(=N)N)cc2)cc1`: the “mitochondrial oxygen consumption rate normalised” value came out at 0.754 ± 1.1.
For `C[n+]1cc2c3c(ccc2c2ccc4cc5c(cc4c21)OCO5)OCO3`, the “mitochondrial oxygen consumption rate normalised” value came out at 0.385 ± 0.96.
Still for that read-out and setting: the result for `CCCCCCCCCCCCC[N+](C)(C)Cc1ccccc1` reads -1.59 ± 1.3; that for `Cc1ccc2c(Br)cc(Br)c(OC(=O)c3ccccc3)c2n1`, 1.43 ± 0.79; that for `CCOc1ccc2nc3cc(N)ccc3c(N)c2c1`, -0.404 ± 1.3.
For the molecule `O=[N+]([O-])c1ccc(O)c2ncccc12`, the “mitochondrial oxygen consumption rate normalised” value was found to be 0.333 ± 0.4.
Regarding `N[C@@H](Cc1ccc(O)c(O)c1)C(=O)O`, the “mitochondrial oxygen consumption rate normalised” value worked out at 0.0621 ± 1.8.
`Cc1c2oc3c(C)ccc(C(=O)N[C@@H]4C(=O)N[C@H](C(C)C)C(=O)N5CCC[C@H]5C(=O)N(C)CC(=O)N(C)[C@@H](C(C)C)C(=O)O[C@@H]4C)c3nc-2c(C(=O)N[C@@H]2C(=O)N[C@H](C(C)C)C(=O)N3CCC[C@H]3C(=O)N(C)CC(=O)N(C)[C@@H](C(C)C)C(=O)O[C@@H]2C)c(N)c1=O`: the “mitochondrial oxygen consumption rate normalised” value is -3.2 ± 1.3.
The same measure, in the same setting: to `CCCCCCCCCc1ccc(OCCOCCOCCOCCOCCOCCOCCOCCOCCO)cc1` belongs 0.0515 ± 1; to `CCc1cc(Cl)c(OC)c(C(=O)NC[C@@H]2CCCN2CC)c1O`, 0.346 ± 0.99.
As for `C[n+]1c2cc(N)ccc2cc2ccc(N)cc21`, the “mitochondrial oxygen consumption rate normalised” value was 0.662 ± 0.73.
Still for that read-out and setting: the result for `NS(=O)(=O)c1cc2c(cc1Cl)N=CNS2(=O)=O` reads -0.245 ± 2.1; that for `C#C[C@]1(O)CC[C@H]2[C@@H]3CCC4=CC(=O)CC[C@@H]4[C@H]3CC[C@@]21CC`, 0.538 ± 0.4; that for `Nc1nc2[nH]cnc2c(=S)[nH]1`, -1.04 ± 1.9.
With `COc1cccc2c1C(=O)c1c(O)c3c(c(O)c1C2=O)C[C@@](O)(C(=O)CO)C[C@@H]3O[C@H]1C[C@H](N)[C@@H](O)[C@H](C)O1`, the “mitochondrial oxygen consumption rate normalised” value is -0.0709 ± 0.37.
On to `CC(COc1ccccc1)NC(C)C(O)c1ccc(O)cc1` (stereo not given), for which the “mitochondrial oxygen consumption rate normalised” value is 0.276 ± 1.4.
`CCCCCCCCCCCCCCCC[N+](C)(C)C`: the “mitochondrial oxygen consumption rate normalised” value amounted to 0.46 ± 0.86.
On the same count and under the same terms, the result for `O=C(O)c1cc(/N=N/c2ccc(O)c(C(=O)O)c2)ccc1O` reads 0.0704 ± 1.6; that for `COc1ccc(C[C@H](N)C(=O)N[C@H]2[C@@H](O)[C@H](n3cnc4c(N(C)C)ncnc43)O[C@@H]2CO)cc1`, -1.29 ± 1.7.
Take `CC(C(O)c1ccc(O)cc1)N1CCC(Cc2ccccc2)CC1` (stereo not given): the “mitochondrial oxygen consumption rate normalised” value turned out to be 0.382 ± 1.5.
The same measure, in the same setting: the result for `O=c1cc[nH]c(=S)[nH]1` reads -0.646 ± 1.9; that for `CCCCCC(=O)O[C@]1(C(C)=O)CC[C@H]2[C@@H]3CCC4=CC(=O)CC[C@]4(C)[C@H]3CC[C@@]21C`, 0.448 ± 1.4.

The same assay, now with this note: 0.4 µM; treatment time 24 h; assay medium: 5 mM glucose, 5 mM pyruvate, 4 mM glutamine.
As for `CCCCCCCCCCCCCCCC[N+](C)(C)CCN(Cc1ccc(OC)cc1)c1ncccn1`, the “mitochondrial oxygen consumption rate normalised” value worked out at 1.55 ± 0.82.
Take `CN(C)c1ccc(C(=C2C=CC(=[N+](C)C)C=C2)c2ccc(N(C)C)cc2)cc1`: the “mitochondrial oxygen consumption rate normalised” value was -6.33 ± 1.1.
Same read-out and setting: to `CCN(CC)CCCC(C)Nc1c2ccc(Cl)cc2nc2ccc(OC)cc12` (stereo not given) belongs 0.524 ± 1.1; to `N=C(N)c1ccc(OCCCCCOc2ccc(C(=N)N)cc2)cc1`, -0.0335 ± 0.92; to `C[n+]1cc2c3c(ccc2c2ccc4cc5c(cc4c21)OCO5)OCO3`, 0.59 ± 0.68.
Still for that read-out and setting: to `CCCCCCCCCCCCC[N+](C)(C)Cc1ccccc1` belongs -3.65 ± 1.3.
The same measure, in the same setting: to `Cc1ccc2c(Br)cc(Br)c(OC(=O)c3ccccc3)c2n1` belongs 0.324 ± 0.71; to `CCOc1ccc2nc3cc(N)ccc3c(N)c2c1`, 0.17 ± 0.56; to `O=[N+]([O-])c1ccc(O)c2ncccc12`, 1.67 ± 1.1.
On to `N[C@@H](Cc1ccc(O)c(O)c1)C(=O)O`, for which the “mitochondrial oxygen consumption rate normalised” value came out at 0.345 ± 0.69.
For `Cc1c2oc3c(C)ccc(C(=O)N[C@@H]4C(=O)N[C@H](C(C)C)C(=O)N5CCC[C@H]5C(=O)N(C)CC(=O)N(C)[C@@H](C(C)C)C(=O)O[C@@H]4C)c3nc-2c(C(=O)N[C@@H]2C(=O)N[C@H](C(C)C)C(=O)N3CCC[C@H]3C(=O)N(C)CC(=O)N(C)[C@@H](C(C)C)C(=O)O[C@@H]2C)c(N)c1=O`, the “mitochondrial oxygen consumption rate normalised” value was -7.48 ± 0.36.
Take `CCCCCCCCCc1ccc(OCCOCCOCCOCCOCCOCCOCCOCCOCCO)cc1`: the “mitochondrial oxygen consumption rate normalised” value was found to be 0.101 ± 0.62.
Consider `CCc1cc(Cl)c(OC)c(C(=O)NC[C@@H]2CCCN2CC)c1O`, for which the “mitochondrial oxygen consumption rate normalised” value worked out at 1.18 ± 0.45.
As for `C[n+]1c2cc(N)ccc2cc2ccc(N)cc21`, the “mitochondrial oxygen consumption rate normalised” value was -1.94 ± 0.8.
On the same count and under the same terms, the result for `NS(=O)(=O)c1cc2c(cc1Cl)N=CNS2(=O)=O` reads 0.722 ± 0.73.
Turning to `C#C[C@]1(O)CC[C@H]2[C@@H]3CCC4=CC(=O)CC[C@@H]4[C@H]3CC[C@@]21CC`, the “mitochondrial oxygen consumption rate normalised” value is 1.49 ± 0.65.
The same measure, in the same setting: the result for `Nc1nc2[nH]cnc2c(=S)[nH]1` reads -0.865 ± 0.14; that for `COc1cccc2c1C(=O)c1c(O)c3c(c(O)c1C2=O)C[C@@](O)(C(=O)CO)C[C@@H]3O[C@H]1C[C@H](N)[C@@H](O)[C@H](C)O1`, 1.4 ± 1.
In the case of `CC(COc1ccccc1)NC(C)C(O)c1ccc(O)cc1` (stereo not given), the “mitochondrial oxygen consumption rate normalised” value worked out at 1.57 ± 0.3.
Turning to `CCCCCCCCCCCCCCCC[N+](C)(C)C`, the “mitochondrial oxygen consumption rate normalised” value was -0.326 ± 1.
Same read-out and setting: to `O=C(O)c1cc(/N=N/c2ccc(O)c(C(=O)O)c2)ccc1O` belongs 0.359 ± 0.82; to `COc1ccc(C[C@H](N)C(=O)N[C@H]2[C@@H](O)[C@H](n3cnc4c(N(C)C)ncnc43)O[C@@H]2CO)cc1`, -0.131 ± 0.75.
On the same count and under the same terms, to `CC(C(O)c1ccc(O)cc1)N1CCC(Cc2ccccc2)CC1` (stereo not given) belongs 0.565 ± 0.59; to `O=c1cc[nH]c(=S)[nH]1`, 1.11 ± 0.98; to `CCCCCC(=O)O[C@]1(C(C)=O)CC[C@H]2[C@@H]3CCC4=CC(=O)CC[C@]4(C)[C@H]3CC[C@@]21C`, 0.998 ± 0.5.
